Compound activity deposited in PubChem BioAssay by National Center for Advancing Translational Sciences (NCATS).
Sampled rows, rich in hits. Any-hit rate of the full collection: about 2.4%.
PTAP TSG101 blk – qHTS Assay for Iinhibitors of HIV-1 Budding by Blocking the Interaction of PTAP/TSG101 | Tumor susceptibility gene 101 protein (Homo sapiens), Q99816 | 340,000 tested, under 10 active | AID 493005, 2010 | Fluorescence polarization, FITC-PTAP peptide / Tsg101 binding | Potency, µM (doses to about 115 µM), for the others: top-dose activity change, negative = inhibition, most hits filed as inhibitors; active = well fitted inhibition curve with a large enough effect in the main read-out, with a control signal flat, not every such curve was filed as active; inconclusive = small, poorly fitted or top-dose-only effect, or effect the other way, or a change in a side signal; inactive = no such curve, though single readings can be large or run the other way; note: % of control where 0% means no effect
Target sequence (Q99816 whole entry, looked up): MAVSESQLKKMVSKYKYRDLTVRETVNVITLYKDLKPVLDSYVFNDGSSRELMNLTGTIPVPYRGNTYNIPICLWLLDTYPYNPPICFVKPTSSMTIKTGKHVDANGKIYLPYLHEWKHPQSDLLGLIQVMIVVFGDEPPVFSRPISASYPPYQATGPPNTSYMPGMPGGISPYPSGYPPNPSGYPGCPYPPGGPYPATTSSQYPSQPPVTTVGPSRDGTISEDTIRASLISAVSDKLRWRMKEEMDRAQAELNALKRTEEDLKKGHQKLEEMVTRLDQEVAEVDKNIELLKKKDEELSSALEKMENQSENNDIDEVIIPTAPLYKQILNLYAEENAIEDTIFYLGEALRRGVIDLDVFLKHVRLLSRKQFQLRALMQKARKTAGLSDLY
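Compounds were pin-transferred onto Tsg101 binding domain (10 uM final) in HEPES pH 7.5 buffer, then FITC-PTAP peptide was added at 50 nM final. After 20 min at RT, polarization reported peptide displacement across a qHTS concentration series.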
Rango complex inh – qHTS Assay for Inhibitors of Rango (Ran-regulated importin-beta cargo) - Importin beta complex formation; Importin subunit beta-1 (Homo sapiens), Q14974; Potency, µM (highest dose often 92.2 µM), without a hit: at the top dose inhibition of complex formation; hit rate 0.031% among 340,000; Rango CFP/YFP FRET sensor + importin beta, 45 min; calls by dose curve;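 note: 0% = DMSO wells and 100% = buffer wells lacking importin beta; nearly all actives have a fitted effect of over 15% in size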
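FRET biosensor (snurportin 1 IBB flanked by EYFP and cerulean), 50 nM, with compound 5 min, then 0.125 microM importin beta in PBS, 1 mM DTT, 0.02% Tween-20, 0.1% BSA. CFP/YFP ratio read after 45 min at room temperature; pre-read flags interference.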
Rango release inh – qHTS Assay for Inhibitors of RanGTP induced Rango (Ran-regulated importin-beta cargo) - Importin beta complex dissociation; Biochemical FRET Rango-importin beta, RanGTP-induced dissociation; Potency, µM (highest dose often 46.1 µM), for inactives: at the top dose activity change, negative = inhibition; hit rate 0.071% among 340,000; AID 540253, 2011; calls by dose curve; note: % of control where 0% means no effect; nearly all actives have a fitted effect of over 45% in size
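FRET read at 45 min, room temperature: inhibitors block the CFP/YFP signal rise when RanGTP (0.6 uM Ran, 2 mM GTP, 0.2 uM RCC1) frees Rango (0.1 uM) from importin beta (0.25 uM). Pre-read after 5 min compound exposure flags interference.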
ClpP mod – qHTS Assay for Activators of ClpP | purified B. subtilis ClpP, FRET peptide cleavage, 20 min | AID 651965, 2013 | hit rate 1.9% among 340,000 | Potency, µM (highest dose often 57.5 µM), for inactives: at the highest dose activity change, negative = active; active = well fitted falling curve with a large enough effect; inconclusive = small, poorly fitted or top-dose-only effect; inactive = no such curve, though single readings can be large or run the other way; note: the source files actives as falling curves though it sought activators and does not explain the sign; nearly all actives have a fitted effect of over 65% in size
Target sequence (P80244 whole entry, looked up): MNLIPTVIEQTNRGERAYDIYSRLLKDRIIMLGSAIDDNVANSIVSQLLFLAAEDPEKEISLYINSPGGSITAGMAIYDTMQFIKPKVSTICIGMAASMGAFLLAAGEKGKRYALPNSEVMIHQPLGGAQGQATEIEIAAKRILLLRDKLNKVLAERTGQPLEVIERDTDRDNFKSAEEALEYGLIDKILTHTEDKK
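ClpP 10 microg/mL final, pH 8 Tris/KCl buffer with BSA, glycerol, Tween-20; compound pinned in; FRET-FV substrate; RT 20 min; Ex320/Em430; ΔFRET vs ADEP 5.8 microM, DMSO, no enzyme.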
12-LOX inh – Primary qHTS assay for inhibitors of human arachidonate 12S-lipoxygenase (ALOX12): Round 2. hit rate 1.1% among 580,000. Polyunsaturated fatty acid lipoxygenase ALOX12 (Homo sapiens), P18054. purified 12hLO, xylenol orange hydroperoxide absorbance. Potency, µM (doses to about 108 µM), for the others: at the highest dose activity change, negative = inhibition, usual class: inhibitors; note: % is set by controls: 0 for no effect and ±100 for the full control effect
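Purified human 12hLO (150 nM final) in 25 mM Hepes, 0.01% Triton X-100, pH 7.0 was preincubated 15 min at room temperature with compound. Then 40 uM arachidonic acid was added, 30 min. Hydroperoxide was read by Fe-XO absorbance ratio 573/405 nm.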
TDP1 block – qHTS Assay for Inhibitors of Tyrosyl-DNA Phosphodiesterase (TDP1) | recombinant TDP1, AlphaScreen DNA substrate cleavage | Potency, µM (highest dose often 130 µM), inactives show top-dose activity change, negative = inhibition, hits mostly inhibitors | Tyrosyl-DNA phosphodiesterase 1 (Homo sapiens), Q9NUW8 | hit rate 0.28% among 350,000; note: % is set by controls: 0 for no effect and ±100 for the full control effect; nearly all actives have a fitted effect of over 40% in size
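AlphaScreen read-out: signal falls as enzyme removes the 3' tyrosine-FITC from a 5'-biotinylated DNA oligo (15 nM, 5 min, RT). Enzyme was E. coli-made recombinant Tdp1 at 1 nM, exposed to compound for 15 min beforehand; beads 10 ug/ml, 10 min.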
Active calls of the source: *; ? = inconclusive; . = no result shown; ! = not confirmed by another sample; [ ] = another dose, or the depositor's remark. Unless noted, calls come from the whole dose curve; as a rule, active = well fitted curve in the direction sought with a large enough effect; inconclusive = small, poorly fitted or top-dose-only effect, or another doubt; inactive = no such curve, though single readings can be large; an effect the other way counts as inactive or inconclusive. Potency is the fitted concentration of half-maximal effect.

SMILES | PTAP TSG101 blk | Rango complex inh | Rango release inh | ClpP mod | 12-LOX inh | TDP1 block
O=S(=O)(c1ccccc1)c1cnn2c(C(F)(F)F)cc(-c3ccccc3)nc12 | -4% | -2% | 14% | ? | 0% | 5%
CN(C)/C=C/C(=O)c1ccc(Br)s1 | -7% | 4% | 24% | -2% | 40µM* | 0%
CC1(C)CC(N2CCCCC2)=CC(=NCCCN2CCOCC2)C1 | . | . | . | . | 22µM* | .
COc1ccc(Cl)cc1NC(=O)CC1Nc2ccccc2NC1=O (configuration not stated) | . | . | . | . | -99% | .
C=C(C)CN(CC)Cc1ccc(=O)n(CCOC)c1 | . | . | . | . | 24% | .
Brc1ccc(-c2noc(Cc3cccs3)n2)o1 | . | . | . | . | 25µM* | .
O=C(NC1CC1)C1CC(=O)N(c2n[nH]c3cc(Br)ccc23)C1 (configuration not stated) | . | . | . | . | 53% | .
Cc1ccc(S(=O)(=O)N2CCOCC2)cc1NC(=O)COC(=O)C1CCC1 | . | . | . | -2% | -47% | .
N#Cc1nc(-c2ccc(COc3ccc(Cl)cc3)o2)oc1N1CCCCC1 | . | . | . | 28µM* | -8% | 8%
Cc1nc2nc(SCC(=O)Nc3ccccc3C(C)(C)C)[nH]c2cc1Br | . | . | . | . | 15% | .
O=C1c2ccccc2NC(c2ccc(Cl)cc2Cl)N1O (configuration not stated) | -4% | 3% | -1% | 3% | 10µM* | 5%
COc1cc2c(C#N)c(N3CCN(c4ccccc4OC)CC3)nc(N)c2c(N)n1 | 0% | 1% | -15% | 32µM* | 0% | 8%
O=C(c1ccccc1)c1ccccc1N1C(=O)C=CC1=O | -4% | 4% | 28% | -1% | 7.9µM* | 10%
COc1ccc(C(CC(=O)N2CCCCC2)c2c(OC)cc(OC)c3c(-c4ccccc4)cc(=O)oc23)cc1 (configuration not stated) | -7% | ? | -3% | ? | 40µM* | .
CCCCNC(=O)c1cnc2sc(N3CCCCC3)nn2c1=O | . | . | . | 4% | -11% | -3%
COc1ccc(CN2CCCC(C(=O)N3CCc4ccccc4C3)C2)cc1OC (configuration not stated) | -2% | 7% | 1% | -4% | 0.71µM*! | 4%
CCOCCCNC(=O)CSCc1nc(-c2ccc(SC)cc2)oc1C | -5% | 0% | 3% | 3% | 0% | 4%
Clc1cccc(C2Nc3cccc4cccc(c34)N2)c1 | -2% | 3% | 1% | . | 3.5µM* | 9%
Cc1cc2c(c(=O)n1CCN(C)C)C(c1ccc(Cl)cc1Cl)C(C#N)=C(N)O2 (configuration not stated) | . | . | . | . | 56µM* | .
CCOc1ccc(CNC(=O)CCS(=O)(=O)Cc2ccc(C)cc2)cc1OC | -1% | -1% | -5% | 25µM* | 17% | -3%
Cc1ccc(CNC(=O)c2ccc3ccccc3n2)s1 | . | . | . | . | 11% | .
COc1ccc(Nc2nc(C)c(C(C)=O)s2)cc1 | . | . | . | -1% | 45µM* | .
O=C(Nc1cccc(Cl)c1F)c1nn(Cc2ccccc2)c(=O)c2ccccc12 | . | . | . | . | 11% | .
COc1cc2cc(CN(Cc3nnnn3Cc3ccccc3)CC3CCCO3)c(=O)[nH]c2cc1OC (configuration not stated) | 0% | ? | ? | 28µM* | -19% | 6%
COc1ccc(-c2nc(CSc3ccc(S(=O)(=O)N4CCCCC4)cn3)no2)cc1 | . | . | . | . | 1% | .
SMILES | PTAP TSG101 blk | Rango complex inh | Rango release inh | ClpP mod | 12-LOX inh | TDP1 block
CCOc1ccc(Cc2n[nH]c(=S)n2N)cc1 | -1% | -1% | 5% | -1% | ? | -2%
CCCNc1nc2ccccc2nc1C(=O)Nc1ccc(C)cc1C | . | . | . | . | -27% | .
Cc1ccc2nc(-c3ccc(O)c(O)c3)cn2c1 | 1% | 7% | 2% | . | 18µM* | .
Cc1ccc(S(=O)(=O)N2CCN(Cn3nc(C)c4ccccc4c3=O)CC2)c(C)c1 | . | . | . | . | 2% | .
CC(=O)Nc1ccc(CNc2nc(NC(C)C)nc3cc(-c4ccccc4)sc23)cc1 | . | . | . | ? | 45µM* | .
N#Cc1ccc(C23CC4CC(CC(C4)C2)C3)[nH]c1=O | -3% | -7% | 2% | 16µM* | 0% | 0%
Cn1ccnc1CN1C(=O)CO[C@H](c2ccc(NS(=O)(=O)Cc3ccccc3)cc2)[C@H]1CO | . | . | . | . | 3% | .
COc1ccc(N2CCN(C(=O)c3cn(C4CCCC4)c(=O)c4c3c3ccccc3n4C)CC2)cc1 | -3% | -4% | 27% | 1% | ? | 7%
COc1ccc2c(c1)CCN=C2C[C@H]1CN(C(=O)c2cccnc2)CC[C@H]1CC(=O)O | . | . | . | . | -2%[176 µM] | .
Cc1nc(NC(=O)c2cccc(-c3cc4ccccc4oc3=O)c2)ccc1Br | 1% | 2% | 9% | -5% | -27% | -3%
COc1ccc(C(CNC(=O)c2n[nH]c(=O)c3ccccc23)N2CCCCC2)cc1 (configuration not stated) | . | . | . | . | 15% | .
CCOc1cc(/C=C2/C(=O)ON=C2C)ccc1OCc1ccccc1 | -3% | 0% | 7% | . | ? | -6%
O=C(NCC1CCCO1)c1ccccc1 (configuration not stated) | -7% | 5% | 3% | -2% | 1% | 3%
Oc1ccc(/C=C/c2ccc3ccccc3n2)cc1 | 1% | ? | 18µM* | 4% | ? | -5%
Cc1ccc(C)c(NC(=S)N/N=C2\CCc3ccccc32)c1 | -2% | -2% | -2% | -2% | 22µM* | 9%
COc1cc(NC(=O)c2nccnc2C(=O)O)cc(OC)c1 | -2% | -1% | -1% | 0% | 4.5µM* | -3%
CCN(CC)C(=O)c1sc2nc(-c3cccs3)cc(-c3cccs3)c2c1N | ? | ? | -13% | -19% | 40µM* | 3%
CCN1CCCC(CNC(=O)Cc2ccc(C(F)(F)F)cc2)C1 (configuration not stated) | . | . | . | . | -26% | .
CN(C)c1ccc(C(=O)N2CCC3(CC2)NC(=O)N(c2cccc(F)c2)N3)cc1 | . | . | . | . | 5µM* | .
CCC1(c2ccc(Cl)cc2)NC(=S)N(c2ccc(C)cc2)N1 (configuration not stated) | -4% | 3% | 1% | -5% | 28µM* | 5%
